Compound activity (PubChem BioAssay)
HT1080 IDH1KD tx – qHTS for induction of synthetic lethality in tumor cells producing 2HG: qHTS for the HT-1080-IDH1KD cell line; Potency, µM (series often up to 46.1 µM), inactives show at the top dose activity, negative = toxicity, usual class: cytotoxic; hit rate 2% among 360,000; HT-1080 IDH1 knockdown viability, ATP luminescence, 48 h; AID 686971, 2013;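 note: potency is the fitted concentration of half-maximal effect; 0% = DMSO wells and -100% = cell-free medium wells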
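Luminescent ATP read-out (CellTiter-Glo, 10 min at room temperature) after 48 h compound exposure at 37 °C gave viability of IDH1-knockdown HT-1080 cells. Activity was normalised to DMSO and cell-free wells, then fitted as concentration-response curves.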
TDP1 cell CPT – qHTS for Inhibitors of human tyrosyl-DNA phosphodiesterase 1 (TDP1): qHTS in cells in presence of CPT; chicken DT40 Tdp1-/-;hTDP1 cells + 20 nM CPT, ATP luminescence, 48 h; Potency, µM (doses to about 46.2 µM), for inactives: at the highest dose activity change, negative = growth inhibition, actives largely listed as inhibitors; hit rate 12% among 420,000; note: potency is the fitted concentration of half-maximal effect; nearly all actives have a fitted effect of over 55% in size
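Cell growth measured by CellTiter-Glo luminescence after a minimum 48 h, 37 C compound exposure with 20 nM CPT in Tdp1-knockout DT40 cells stably expressing hTDP1, seeded 400/well; qHTS titration format.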
HT1080NT lethal – qHTS for induction of synthetic lethality in tumor cells producing 2HG: qHTS for the HT-1080-NT fibrosarcoma cell line | Potency, µM (highest dose often 46.1 µM), for the others: at the highest dose activity, negative = less viability, most hits filed as cytotoxic | HT-1080-NT fibrosarcoma viability, CellTiter-Glo ATP luminescence, 48 h | hit rate 1.6% among 360,000;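 note: NT is the 2HG producing partner of a matched IDH1 knockdown line; potency is the fitted concentration of half-maximal effect; 0% = DMSO-treated cells and -100% = media-only wells without cells; nearly all actives have a fitted effect of over 55% in size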
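A 48-hour cytotoxicity screen used HT-1080-NT cells plated 2 hours before compound delivery. ATP-based CellTiter-Glo luminescence measured viability, normalized to DMSO and no-cell controls.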
12-LOX inh – Primary qHTS assay for inhibitors of human arachidonate 12S-lipoxygenase (ALOX12): Round 2; Polyunsaturated fatty acid lipoxygenase ALOX12 (Homo sapiens), P18054; purified 12hLO, xylenol orange hydroperoxide absorbance; Potency, µM (series often up to 108 µM), inactives show at the top dose activity change, negative = inhibition, hits mostly inhibitors; hit rate 1.1% among 580,000; note: potency is the fitted concentration of half-maximal effect
Target sequence (P18054 whole entry, looked up): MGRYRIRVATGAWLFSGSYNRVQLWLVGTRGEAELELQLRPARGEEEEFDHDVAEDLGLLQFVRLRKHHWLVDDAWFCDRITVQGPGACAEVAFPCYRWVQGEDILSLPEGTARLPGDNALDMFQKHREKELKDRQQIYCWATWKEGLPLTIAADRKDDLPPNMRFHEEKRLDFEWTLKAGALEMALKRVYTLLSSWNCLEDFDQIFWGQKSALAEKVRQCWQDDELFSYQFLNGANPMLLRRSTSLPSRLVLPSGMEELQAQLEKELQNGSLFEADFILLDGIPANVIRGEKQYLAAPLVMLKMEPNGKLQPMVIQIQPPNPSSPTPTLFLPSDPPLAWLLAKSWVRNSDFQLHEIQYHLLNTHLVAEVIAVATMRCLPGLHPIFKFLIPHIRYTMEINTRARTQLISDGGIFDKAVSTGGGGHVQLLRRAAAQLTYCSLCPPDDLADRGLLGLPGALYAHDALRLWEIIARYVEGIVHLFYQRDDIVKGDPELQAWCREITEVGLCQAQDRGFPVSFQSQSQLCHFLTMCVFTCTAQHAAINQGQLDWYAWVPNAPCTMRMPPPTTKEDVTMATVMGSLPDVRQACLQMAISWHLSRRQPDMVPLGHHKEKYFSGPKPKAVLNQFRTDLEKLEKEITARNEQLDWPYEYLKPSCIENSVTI
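Hydroperoxide product was detected by ferrous iron/xylenol orange as the 573 to 405 nm absorbance ratio. Arachidonic acid at 40 uM (final) was turned over for 30 min at room temperature by 150 nM human 12hLO, pH 7.0 Hepes buffer, after 15 min compound preincubation.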
TDP1 cell noCPT – qHTS for Inhibitors of human tyrosyl-DNA phosphodiesterase 1 (TDP1): qHTS in cells in absence of CPT; DT40 Tdp1-/- hTDP1 cells, no CPT, ATP luminescence, 48 h; Potency, µM (titrated, usually from 46.2 µM), inactives show at the top dose activity change, negative = growth inhibition, actives largely listed as inhibitors; hit rate 15% among 420,000; AID 686978, 2013; note: potency is the fitted concentration of half-maximal effect; nearly all actives have a fitted effect of over 55% in size
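Camptothecin absent (DMSO only). Human TDP1-complemented DT40 knockout cells, 400 cells/well, 37 °C for minimum 48 hr; ATP measured via CellTiter-Glo, 30 min dark incubation, luminescence.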
IL1B secr inh – qHTS for Inhibitors of Inflammasome Signaling: IL-1-beta AlphaLISA Primary Screen. THP-1 LPS/ATP IL-1B secretion, AlphaLISA, 16 h; active compounds read low. activity change, % at 57.5 µM. hit rate 4.7% among 360,000; in the data active = activity change below about -50%; inconclusive = mostly about -30% to -49%
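THP-1 cells pretreated 1 hr with compounds (up to 57.5 uM final), then stimulated with LPS (250 ng/mL final) plus ATP (1.25 mM final); secreted IL-1B measured by AlphaLISA after 16 hr, decreased signal indicating inhibition.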
* hit, by the source's call; i = inactive; ? = inconclusive; / = no result shown; [ ] = another dose, or the depositor's remark. The full list was thinned out, with hits kept by preference. Unless noted, calls come from the whole dose curve; as a rule, active = well fitted curve in the direction sought with a large enough effect; inconclusive = small, poorly fitted or top-dose-only effect, or another doubt; inactive = no such curve, though single readings can be large; an effect the other way counts as inactive or inconclusive. Unless noted, % is set by controls: 0 for no effect and ±100 for the full control effect.

SMILES	HT1080 IDH1KD tx	TDP1 cell CPT	HT1080NT lethal	12-LOX inh	TDP1 cell noCPT	IL1B secr inh
Cn1nc(-c2ccc(OCC(=O)Nc3ccc(F)cc3)cc2)c2ccccc2c1=O	/	/	/	1%	/	/
COC(=O)c1cc(C(C)C)sc1NC(=O)Cc1ccc(Cl)c(Cl)c1	/	/	/	-7%	/	/
O=S(=O)(Nc1nc2ccccc2nc1NCCc1ccccc1)c1cccc(Cl)c1	/	/	/	21%	/	/
Cn1c(=O)c2c(nc(NCCc3ccccc3)n2Cc2ccc(Cl)c(Cl)c2)n(C)c1=O	/	?	/	-30%	6.5µM*	/
CC(=O)NC1(C)CN(Cc2ccc(-c3ccccc3OCc3ccccc3)s2)C1	/	/	/	-8%[176 µM]	/	/
O=C(CN1CC2CC(C1)[C@H]1CCCC(=O)N1C2)NCc1ccc(Cl)cc1 (stereo not given in full)	/	/	/	41%	/	/
Cc1cc2nn(-c3ccc(Cl)cc3)nc2cc1N	2%	8%	1%	7.1µM*	-17%	15
O=C(NCc1cccc(Cl)c1)c1ccc(NC(=O)N2CC3CCCN3c3ccccc32)cc1 (stereo not given)	/	23µM*	/	?	13µM*	/
CCOc1cccc2cc(C(=O)NC(C)c3ccccc3)c(=N)oc12 (stereo not given)	1%	?	-11%	-9%	26µM*	i
Cc1ccc(-c2csc3ncnc(Oc4ccc5c(C)cc(=O)oc5c4)c23)cc1	9%	18µM*	3%	15%	?	28
Clc1ccccc1/C=N/Nc1cc(N2CCOCC2)ncn1	17%	22%	-1%	9%	2%	-20
CCC1CCc2nc3sc(C(=O)Nc4ccc(F)cc4F)c(N)c3cc2C1 (stereo not given)	/	8.2µM*	/	-21%	?	/
COc1ccc(-c2ccc(NS(=O)(=O)c3cccc(C)c3)cc2)nn1	/	?	/	-19%	29µM*	/
CCOc1ccc(NC(=O)Nc2nc(SCC)ns2)cc1	-19%	?	-26%	1%	?	10
Cc1cc(Cl)c2oc(C(=O)N(C)CCc3cnn(C)c3)c(C)c2c1	8%	18µM*	-2%	2%	-5%	21
O=C(CCCN1C(=O)/C(=C/c2cccc(Br)c2)SC1=S)Nc1cccnc1	?	?	?	0%	16µM*	-90*
CCC(C)c1ccc(OCC(=O)Nc2cccc(-c3nc4ncccc4o3)c2)cc1 (stereo not given)	/	-89%	/	1%	16µM*	/
CC(C)NC(=O)c1nc(-c2cccc(C(F)(F)F)c2)c2cnccn12	/	/	/	8%	/	/
COCCNC(=O)C[C@@H]1O[C@H](CNC(=O)c2cccc(F)c2)[C@@H](O)[C@H]1O	/	/	/	-5%[176 µM]	/	/
Cc1ccc(N(CC(C)C)S(=O)(=O)c2nnc(NC(=O)c3cccs3)s2)cc1	/	?	/	-14%	23µM*	/
CCc1ccc(OCC2Cn3c(nc4c3c(=O)[nH]c(=O)n4C)O2)cc1 (stereo not given)	-5%	?	-1%	-17%	26µM*	13
CCNc1nc(NC(C)C)nc(SCCOc2ccc(C)cc2)n1	?	16µM*	?	?	23µM*	-22
CCN(CC)C(=O)COc1ccc(-c2nnc(Nc3ccc(OC)c(C(=O)NC)c3)c3ccccc23)cc1	-7%	?	-4%	?	21µM*	-79*
CCOc1cc(C(=O)N(Cc2nc(-c3ccc(C)cc3)no2)C(C)C)cc(OCC)c1OCC	/	16µM*	/	-19%	?	/
CN(C)c1ncc2ncc(=O)n(CCc3ccccc3)c2n1	/	21µM*	/	0%	26µM*	/
SMILES	HT1080 IDH1KD tx	TDP1 cell CPT	HT1080NT lethal	12-LOX inh	TDP1 cell noCPT	IL1B secr inh
COc1cccc(NC(=O)CSc2nnc3scc(-c4ccc(Cl)cc4)n23)c1	/	?	/	-6%	18µM*	/
Oc1ccccc1C1=Nc2nc3ccccc3n2C(c2ccccc2)C1 (stereo not given)	-19%	21µM*	-10%	?	18µM*	-9
C=CC[N+]1(CC#Cc2ccccc2)CCCC1	-1%	?	5%	11%	?	36
O=C(CN1C(=O)C(=O)N(Cc2ccco2)C1=O)c1c[nH]c2ccccc12	-28%	-30%	?	-24%	16%	31
COc1cc(NC(=O)C2CC(c3c(F)cccc3Cl)=NO2)cc(OC)c1OC (stereo not given)	-10%	?	-8%	1%	10µM*	-16
CC(=O)Nc1cc(-c2ccc(N)cc2)cn2c(-c3cccc(C(F)(F)F)c3)cnc12	-17%	16µM*	-3%	?	16µM*	-10
O=C1CCCc2ccccc2N1Cc1ccc(Cl)cc1	-13%	?	-2%	-15%	?	-4
CC1=C[C@@H](CN2CCN(c3ncccn3)CC2)[C@H](C(C)C)C[C@H]1Cc1nnc(Cc2c[nH]c3ccccc23)o1	/	/	/	14%	/	/
CCOCCCNc1oc(/C=C/c2ccc(OC)c(OC)c2)nc1C#N	/	/	/	1%	/	/
Nc1c(C(=O)NCc2ccc(F)cc2)c2nc3ccccc3nc2n1CCCN1CCOCC1	?	?	?	?	18µM*	-10
CCOc1cc(/C=C2\SC(=S)N(N3CCOCC3)C2=O)ccc1O	7%	-3%	3%	9%	-21%	4
Cc1ccc(-c2nnc(Nc3cccc(O)c3)c3ccccc23)cc1S(=O)(=O)N1CCN(C)CC1	/	?	/	0%	18µM*	/
O=C(OCc1ccc(F)cc1Cl)c1ccc(C2Nc3ccccc3S(=O)(=O)N2)cc1 (stereo not given)	/	/	/	97%	/	/
Cc1ccc2oc(C(=O)Nc3nnc(SCc4ccccc4)s3)cc(=O)c2c1	/	/	/	6%	/	/
C=CCN(c1ccccc1OC)S(=O)(=O)c1cccc(C(=O)Nc2nnc(C3CC3)s2)c1	-16%	21%	0%	12%	1%	2
COc1ccc(S(=O)(=O)N2CCN(CC(=O)Nc3cc(C(F)(F)F)ccc3Cl)CC2)cc1	-16%	?	-2%	/	10µM*	-17
COc1ccc(CCNc2cc(C)nc(N)n2)cc1OC	-3%	?	4%	0%	?	-2
O=C(CCC1CCCC1)NNC(=O)c1ccccc1O	-14%	?	-17%	4%	?	12
COc1ccc(CN(C(=O)Cc2cccs2)C(C(=O)NC2CCCC2)c2ccncc2)cc1 (stereo not given)	-24%	?	1%	?	?	-4
Cn1nc(-c2ccc(OCC(N)=O)cc2)c2ccccc2c1=O	2%	-2%	10%	0%	2%	10
